Laboratory results as given in PubChem BioAssay AID652208 (Broad Institute, 2013).
Measured potencies and affinities stand elsewhere. A number with no mark means an inactive call.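 How the source made its calls: active means Loss of cell signal with fitted half-effect dose at or below twice the top valid tested dose; inconclusive means Poor fit, or flat fit from -70 to -30 percent; inactive means Half-effect above limit, rising signal, or flat within 30 percent.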

test: HEK293T cell cytotoxicity, dose response, cytotoxicity control for HIV Vif inhibitor project, cherry-picks (AID 652208); settings: HEK293T viability, CellTiter-Glo luminescence, 24 h; series mostly up to 26 µM; activity change, negative = cytotoxicity: at the top concentration;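 further: 0% = median neutral control wells and -100% = median staurosporine control wells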

Compound | activity change, negative = cytotoxicity [%]
COc1ccc(CN2C3CCC2CC(NC(=O)c2cc(OC)c(OC)c(OC)c2)C3)cc1 (stereo not drawn) | -11.2
CCOc1ncccc1C(=O)OCc1ccccc1 | -8.04
Cc1ccc(NC(=O)Cn2ncn3c(cc4ccccc43)c2=O)c(C)c1 | -0.859
CNC(=O)c1ccc(NC(=O)c2cc(S(=O)(=O)N(C)C)ccc2N2CCCC2)cc1 | -3.29
O=C(Cn1c(=O)oc2cc(S(=O)(=O)N3CCCCC3)ccc21)N1CCc2ccccc21 | -4.05
CC(=O)Nc1ccc(C2(c3ccc(NC(C)=O)cc3)NC(=O)c3ccccc32)cc1 | 11.7
CCC(C)C(=O)Nn1c(C2CC2)nc2cc(OC)c(OC)cc2c1=O (stereo not drawn) | -7.99
COc1ccc(CNC(=O)COC(=O)c2cc(S(=O)(=O)N3CCOCC3)ccc2O)cc1OC | -4.34
COc1ccc2nc3ccccc3nc2c1NC(=O)c1ccc(Cl)cc1 | 1.12
CCN(C(=O)COc1ccc(C)cc1OC)c1cccc2ccccc12 | -0.891
COc1cc(C(C)=O)ccc1OCC(=O)NCC1(N2CCCCC2)CCCCC1 | -8.55
CCOc1ccc(N2C(=O)/C(=C/c3cccs3)N(CC(=O)OC)C2=S)cc1 | -4.27
COc1ccc(OC)c(/C(O)=C/C(=O)C(=O)Nc2cc(C)ccc2OC)c1 | -1.12
Cc1cc(C)c(S(=O)(=O)N2CCN(S(=O)(=O)N3CCOCC3)CC2)c(C)c1 | 2.67
CCn1c(/C=C/c2ccc(F)cc2)nc2ccccc2c1=O | -13.8
COc1cc(OC)cc(C(=O)NC(C(=O)Nc2ccc3c(c2)OCO3)C(C)C)c1 (stereo not drawn) | 3.67
C=CCn1c(O)c(C2=c3ccccc3=NC2=O)s/c1=N/c1nccs1 | -12.6
COC(=O)c1sc(-c2ccc(Cl)cc2)cc1NC(=O)CSCC(=O)O | -1.52
Cc1ccc(-c2nn3c(C)nnc3c3ccccc23)cc1S(=O)(=O)NCc1ccccc1 | -23.3

Compound | activity change, negative = cytotoxicity [%]
S=C(Nc1ccccc1)N1CCn2c(nc3ccccc32)C1 | -6.92
O=C(CSc1nnc(CNc2ccc(F)cc2)o1)c1ccccc1 | 4.08
Cc1nc(C)n(CC(=O)N2CCCC(C(=O)c3ccc(C(F)(F)F)cc3)C2)n1 (stereo not drawn) | -0.546
CCCn1c(=N)c(C(=O)NCc2ccc3c(c2)OCO3)cc2c(=O)n3cccc(C)c3nc21 | -9.2
CCc1ccc(N2C(=O)/C(=C/c3cccs3)N(CC(=O)OC)C2=S)cc1 | -3.31
CCOC(=O)Cc1csc(NC(=O)CSc2nnnn2-c2ccc(CC)cc2)n1 | -4.71
Cc1ccc2c(COC(=O)c3ccccc3OC(F)F)cc(=O)oc2c1 | -30.2
O=C(O)c1ccc(S(=O)(=O)c2ccc3c(c2)C(=O)N(c2ccc(Br)cc2)C3=O)cc1 | 4.72
COc1ccc(C(=O)NC2CC3CCCC(C2)N3Cc2ccccc2)cc1OC (stereo not drawn) | 1.58
CCCCOc1ncnc2c1[nH]c1ccccc12 | -16.2
CCOc1ccc2nc(NS(=O)(=O)Cc3ccccc3)sc2c1 | -21.3
O=C(COC(=O)c1ccccc1Br)NC1CCCC1 | -10.5
CCOC(=O)c1c(NC(=O)CCC(=O)N2CCOCC2)sc2c1CC(C)(C)OC2 | 6.96
COc1cccc(N2CCN(C(=O)c3ccc(CS(=O)c4ccc(C)cc4)o3)CC2)c1 (stereo not drawn) | -14.4
Cc1ccc(C(=O)COC(=O)c2cc(=O)[nH]c3ccccc23)cc1C | 0
COc1ccc(C(=O)NCc2oc(-c3ccccc3)cc2C(=O)O)cc1 | 5.02
CCN(CC)C1Oc2cc3c(cc2C(c2cc(OC)c(OC)c(OC)c2)C1C)OCO3 (stereo not drawn) | -18.4
COc1ccc(CNC(=O)Nc2cccs2)cc1OC | -1.77
Cc1cc(OCC(C)C)ccc1/C(O)=C1/C(=O)C(=O)N(Cc2cccnc2)C1c1ccncc1 (stereo not drawn) | 3.25
